Experimental findings from PubChem BioAssay AID2284094 (EPA ToxCast) are described below.

The source made the active and inactive calls. How the source made its calls: active means hit-call score of the fitted dose curve at least 0.9, where 1 is the maximum; inactive means score below 0.9.

Chain of human VHR Phosphatase, DUSP3 (gene 1845) (P51452 whole entry, looked up): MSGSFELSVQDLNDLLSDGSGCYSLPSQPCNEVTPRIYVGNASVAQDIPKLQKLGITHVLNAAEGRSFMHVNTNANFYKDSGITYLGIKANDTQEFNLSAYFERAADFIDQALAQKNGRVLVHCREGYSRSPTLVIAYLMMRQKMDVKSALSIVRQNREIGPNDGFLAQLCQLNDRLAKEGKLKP

The test has as its target human VHR Phosphatase, DUSP3 (gene 1845) (UniProt P51452). Description: ERF_FR_ENZ_hDUSP3: Eurofins (ERF) Enzymatic Assay for human VHR Phosphatase. The method, then:
ERF_FR_ENZ_hDUSP3 is a biochemical, single-readout assay that uses extracted gene-proteins in a cell-free assay. Measurements were taken 0.5 hour after chemical dosing in a 96-well plate. See VHR Human Phosphatase Enzymatic Assay, PhosphataseProfiler.ERF_FR_ENZ_hDUSP3 is an assay component calculated from the ERF_FR_ENZ_hDUSP3 assay. It is designed to measure enzyme activity using a type of enzyme reporter as detected by fluorescence intensity with spectrophotometry technology.Data from the assay component ERF_FR_ENZ_hDUSP3 was analyzed at the assay endpoint, ERF_FR_ENZ_hDUSP3, in the positive analysis fitting direction relative to DMSO as the negative control and baseline of activity. Using a type of enzyme reporter, loss-of-signal activity can be used to understand changes in enzymatic activity as they relate to gene DUSP3. To generalize the intended target to other relatable targets, this assay endpoint is annotated to the […].
Human recombinant protein phosphatase VHR expressed in E. coli is used. Test compound and/or vehicle is preincubated with 0.2 mU/ml enzyme for 15 minutes at 37C in modified HEPES buffer pH 7.2. The reaction is initiated by addition of 100 uM DiFMUP for 60 minutes. Determination of the amount of DiFMU formed is read spectrofluorimetrically at 358 nm/450 nm. Compounds are screened at 10 uM.
In the case of `O=C(/C=C/c1ccc(O)cc1)CC(=O)/C=C/c1ccc(O)cc1`, the AC50 (usually the concentration giving half of the maximal activity seen) is 1.01 nM (active).
